# Screening results (PubChem BioAssay)
# Compounds with a hit are over-represented: about 1.5% of the library has one in this group of screens.
# BLM helicase inh: qHTS Assay for Inhibitors of Bloom's syndrome helicase (BLM); RecQ-like DNA helicase BLM (Homo sapiens), P54132; recombinant BLM DNA unwinding, fluorescence dequenching; Potency, µM (doses to about 56.1 µM), without a hit: at the highest dose activity change, negative = inhibition, most hits filed as inhibitors; 350,000 tested, 0.2% active;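 also: potency is read from the fitted curve at half-maximal effect; plate controls were vehicle for no effect and no enzyme for full effect; nearly all actives have a fitted effect of over 35% in size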
# RECQ1 helicase: qHTS Assay for Inhibitors of RecQ-Like Dna Helicase 1 (RECQ1); 240,000 tested, 0.54% active; Potency, µM (series often up to 57.3 µM), inactives show at the top dose activity, negative = inhibition, actives largely listed as inhibitors; ATP-dependent DNA helicase Q1 (Homo sapiens), P46063; AID 2549, 2010; RECQ1 DNA unwinding, red fluorescence kinetic read;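 also: potency is read from the fitted curve at half-maximal effect; plate controls were vehicle for no effect and no enzyme for full effect; nearly all actives have a fitted effect of over 30% in size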
#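 50 nM RECQ1T1 preincubated 15 min with compound in Tris pH 8.0 buffer with MgCl2, DTT, Tween-20 and 2.5 ug/ml poly(dI-dC); started with 200 nM TAMRA/BHQ-2 forked duplex and 2 mM ATP. Unwinding read as fluorescence (525/598 nm), two reads 2 h apart.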
# FEN1 inh: qHTS Assay for the Inhibitors of Human Flap endonuclease 1 (FEN1); Recombinant FEN1 flap cleavage, fluorescence, 15 min; 390,000 tested, 0.35% active; P39748; Potency, µM (titrated, usually from 114 µM), for the others: at the highest dose activity change, negative = inhibition, actives largely listed as inhibitors; also: potency is read from the fitted curve at half-maximal effect; nearly all actives have a fitted effect of over 65% in size
# Target sequence (P39748 whole entry, looked up): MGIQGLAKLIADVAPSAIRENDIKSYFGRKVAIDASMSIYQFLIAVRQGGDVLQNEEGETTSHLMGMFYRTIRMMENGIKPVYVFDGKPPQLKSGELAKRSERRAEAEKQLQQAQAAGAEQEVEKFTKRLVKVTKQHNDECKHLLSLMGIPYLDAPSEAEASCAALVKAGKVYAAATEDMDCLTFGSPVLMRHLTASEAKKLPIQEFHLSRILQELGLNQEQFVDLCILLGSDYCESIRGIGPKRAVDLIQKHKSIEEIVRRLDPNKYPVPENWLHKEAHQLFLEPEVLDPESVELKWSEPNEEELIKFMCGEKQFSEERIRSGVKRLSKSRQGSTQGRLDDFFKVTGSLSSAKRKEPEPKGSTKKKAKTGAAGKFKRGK
#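 Reaction started by adding substrate (50 nM final) to 10 nM enzyme after 15 min room-temperature compound preincubation. Reads at 0 and 15 min, with data normalized and fitted to a four-parameter Hill equation.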
# APEX1 inh: qHTS Assay for Inhibitors of the Human Apurinic/apyrimidinic Endonuclease 1 (APE1). recombinant APE1, TAMRA/BHQ-2 abasic DNA cleavage fluorescence. Potency, µM (series often up to 65.8 µM), for inactives: top-dose activity change, negative = inhibition, actives largely listed as inhibitors. AID 2517, 2012. 350,000 tested, 0.35% active;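 also: potency is read from the fitted curve at half-maximal effect; plate controls were vehicle for no effect and reference inhibitor for full effect; nearly all actives have a fitted effect of over 55% in size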
#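 Substrate: short duplex with […] THF abasic site, 5'-TAMRA and 3'-BHQ-2, 50 nM final. APE1 at 0.75 nM, preincubated 15 min RT with compound. Fluorescence increase from first to third read measured activity.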
# GCN5L2 inh: qHTS Assay for Inhibitors of GCN5L2 | Histone acetyltransferase KAT2A (Homo sapiens), Q92830 | GCN5L2 HAT assay, ThioGlo1 CoA-SH fluorescence | Potency, µM (series often up to 58.9 µM), for inactives: at the highest dose activity change, negative = inhibition, hits mostly inhibitors | 390,000 tested, 0.21% active | AID 504327, 2011; also: potency is read from the fitted curve at half-maximal effect
#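 GCN5L2 (20 nM) in 50mM HEPES pH 7.5, 0.1mM EDTA, 0.01% Tween-20 preincubated 15 min with compounds at room temperature. Reaction started with H3(1-25) 75uM, acetyl-CoA 70uM, ThioGlo1 50uM; CoA-thiol fluorescence (Ex340/Em540) read at 0 and 20 min.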
# PI5P4Ka inh: qHTS for Inhibitors of phosphatidylinositol 5-phosphate 4-kinase (PI5P4K); 330,000 tested, 1.2% active; PI5P4Kalpha enzyme, ADP-Glo luminescence, 60 min; active compounds read low; AID 652105, 2013; max response, %; active = max response of -50% or lower; inconclusive = between -30% and -50%; inactive = -30% or higher; also: value at the top dose of about 77 µM
#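 Controls without substrate or without enzyme flank wells where PI5P4Kalpha converts substrate using 5 microM ATP (final). Incubation lasts 60 minutes at room temperature; ADP formed is read by ADP-Glo luminescence.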
# * marks the source's active call; other numbers are inactive results; i = inactive; ? = inconclusive; nt = not tested or not shown. Unless noted, calls follow the shape of the dose curve; as a rule, active = well fitted curve in the direction sought with a large enough effect; inconclusive = small, poorly fitted or top-dose-only effect, or another doubt; inactive = no such curve, though single readings can be large; an effect the other way counts as inactive or inconclusive. Unless noted, % is scaled to controls: 0 for no effect and ±100 for the full control effect.
SMILES,BLM helicase inh,RECQ1 helicase,FEN1 inh,APEX1 inh,GCN5L2 inh,PI5P4Ka inh
O=C(O)c1ccccc1N/N=C/c1c(Sc2nnnn2-c2ccccc2)nc2ccccn2c1=O,-22%,?,?,35µM*,-6%,-7
Cc1ccc(Cn2c(C(=O)O)c(CNCc3ccc(OC(C)C)cc3)c3ccc(C)cc32)cc1,-11%,nt,3%,nt,-10%,nt
Cc1ccc(C2C(C#N)=C(N)SC(N)=C2C#N)c(C)c1,-9%,-4%,-10%,-4%,-12%,-63*
CCOC(=O)CN1C(=O)S/C(=C\c2ccc(-c3ccc(C(=O)O)c(Cl)c3)o2)C1=O,-2%,nt,?,15µM*,?,?
O=C(O)C(Cc1ccc2c(c1)oc1ccccc12)NCP(=O)(O)O (stereo not drawn),-4%,-10%,nt,-4%,2%,nt
CC1(C)CC(=O)C2=C(C1)c1c(ccc3ccccc13)NC2c1ccc(C(=O)O)cc1 (stereo not drawn),-3%,nt,-14%,9%,-30%,-5
Cc1ccc(NC(=O)c2cccc(OCc3c(C)noc3C)c2)cc1,-8%,i,-10%,-7%,-3%,-4
COc1ccc(-c2[nH]n(-c3ccc([N+](=O)[O-])cc3)c(=O)c2C=NCc2ccncc2)cc1,7.9µM*,-11%,-10%,5%,-8%,7
NC(=O)C1CCN(c2nc(-c3ccc(Cl)cc3)cs2)CC1,nt,nt,nt,5%,nt,nt
CC(=O)Nc1ccn(C2OC(C(COC(C)=O)NC(=O)C3CCCN3C(=O)OC(C)(C)C)C(OC(C)=O)C2OC(C)=O)c(=O)n1 (stereo not drawn),-1%,-2%,-5%,-5%,nt,nt
Cc1nc(SCC(=O)c2ccccc2)n[nH]1,-1%,-10%,-1%,2%,?,-53*
O=C1N/C(=C/c2cccn2-c2ccc(F)cc2)C(=O)N1Cc1ccccc1F,-2%,-4%,-3%,-2%,-7%,17
CC(NC(=O)OCc1ccccc1)C(=O)Oc1cc2oc(=O)cc(-c3ccccc3)c2cc1Cl (stereo not drawn),4%,0%,10%,3%,0%,-62*
Cc1ccc(C(=O)O/N=C(\N)c2ccccn2)c(C)c1,0%,nt,0%,13%,-12%,-57*
CN(C)CCCn1c2c3ccccc3ccc2c2oc(=O)c3ccccc3c21,nt,nt,3.2µM*,nt,nt,0
